DT40 TDP1 CPT: DT40-hTDP1 cell growth loss with CPT; chicken DT40 Tdp1-/-;hTDP1 cells + 20 nM CPT, ATP luminescence, 48 h; Potency, µM (titrated, usually from 46.2 µM), hits mostly inhibitors; actives 12% (n = 420,000); further: nearly all actives have a fitted effect of over 55% in size
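Chicken DT40 Tdp1-/- cells stably complemented with human TDP1 were seeded at 400 cells/well in medium containing 20 nM camptothecin, exposed to pin-transferred compounds, and grown at 37 °C for at least 48 hr. Viability was read as ATP luminescence.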
KB-V1 cytotox: kills drug-selected multidrug resistant KB-V1 cells | KB-V1 MDR cells viability, CellTiter-Glo, 72 h | Potency, µM (series often up to 46.1 µM), hits mostly cytotoxic | actives 3.4% (n = 400,000) | AID 1347076; further: nearly all actives have a fitted effect of over 60% in size
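KB-V1 MDR subline cells in DMEM (phenol-red free, 10% FBS) exposed to compounds in qHTS concentration series for 72 h at 37 degrees C. Viability read by CellTiter-Glo luminescence; concentration-effect curves fitted after normalization and correction.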
KB-3-1 tox: kills parental KB-3-1 adenocarcinoma cells; actives 1.4% (n = 400,000); Potency, µM (doses to about 46.1 µM), actives largely listed as cytotoxic; KB-3-1 viability, CellTiter-Glo ATP luminescence, 72 h; further: nearly all actives have a fitted effect of over 60% in size
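Cytotoxicity in the drug-sensitive parental line KB-3-1 was scored as loss of CellTiter-Glo luminescence following 72 h incubation with compound. Values come from curve fitting of normalized concentration-response data.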
HT1080-NT tox: kills 2HG-producing HT-1080-NT fibrosarcoma cells; HT-1080-NT fibrosarcoma viability, CellTiter-Glo ATP luminescence, 48 h; Potency, µM (series often up to 46.1 µM), actives largely listed as cytotoxic; actives 1.6% (n = 360,000);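 further: NT is the 2HG producing partner of a matched IDH1 knockdown line; nearly all actives have a fitted effect of over 55% in size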
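Viability by CellTiter-Glo luminescence after 48 h compound exposure at 37C of HT-1080-NT cells (750/well, RPMI, 5% FBS). % activity scaled between DMSO wells and medium-only wells, then curve-fitted and categorized by curve class.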
DT40 TDP1 no CPT: qHTS for Inhibitors of human tyrosyl-DNA phosphodiesterase 1 (TDP1): qHTS in cells in absence of CPT | DT40 Tdp1-/- hTDP1 cells, no CPT, ATP luminescence, 48 h | Potency, µM (series often up to 46.2 µM), usual class: inhibitors | AID 686978, 2013 | actives 15% (n = 420,000); further: nearly all actives have a fitted effect of over 55% in size
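Compound effects on proliferation are scored in DT40 Tdp1-/-;hTDP1 cells in the absence of CPT. ATP levels (CellTiter-Glo luminescence) are recorded after a ≥48 hr, 37 °C incubation.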
HT1080 IDH1KD tx: kills HT-1080 cells with IDH1 knockdown; HT-1080 IDH1 knockdown viability, ATP luminescence, 48 h; Potency, µM (doses to about 46.1 µM), hits mostly cytotoxic; actives 2% (n = 360,000); AID 686971
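Cytotoxicity counter-line: IDH1KD HT-1080, 48 h, CellTiter-Glo. Curves classed by r2, magnitude and activity.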
Numbers stand for hits; 0 = inactive; ? = inconclusive; - = no result given; [ ] = remark or other dose. This is a sample that favours compounds with a hit; in the whole collection about 19% have one here. The call rests on the fitted dose curve; in most records, active means well fitted curve in the direction sought with a large enough effect; inconclusive means small, poorly fitted or top-dose-only effect, or another doubt; inactive means no such curve, though single readings can be large; an effect the other way counts as inactive or inconclusive.

SMILES | DT40 TDP1 CPT | KB-V1 cytotox | KB-3-1 tox | HT1080-NT tox | DT40 TDP1 no CPT | HT1080 IDH1KD tx
Cc1sc2nc(CN3CCOCC3)nc(NS(=O)(=O)c3ccccc3)c2c1C | 0 | 0 | 0 | 0 | 0 | 0
CCOC(=O)N1CCN(C(=O)CN(c2ccccc2F)S(=O)(=O)c2ccc(C)cc2)CC1 | ? | 0 | 0 | - | ? | -
CC(=O)N(c1ccc2ccccc2c1)C1SC(=O)N(c2cccc(C)c2)C1=O (centres undefined) | 0 | - | - | 0 | 0 | 0
CCCOc1ccccc1N/C(N)=N/c1nc(C)cc(C)n1 | ? | 0 | 0 | 0 | ? | 0
CCn1c(=O)n(CC)c2cc(N3CCCC3)c(NC(=O)c3c(F)cccc3F)cc21 | ? | ? | ? | 0 | 12µM | 0
CCOC(=O)c1c(C)[nH]c(C)c1C(=O)CSc1nc2ccccc2n1CC | ? | 0 | 0 | 0 | ? | 0
Nc1ccccc1SCC(=O)Nc1nc(-c2ccccc2)cs1 | 0 | ? | 4.11µM | 0 | ? | ?
COc1ccccc1NS(=O)(=O)c1cc(C(=O)N2CCN(C/C=C/c3ccccc3)CC2)ccc1C | ? | 0 | 0 | 0 | ? | 0
CC(=O)c1c(C)[nH]c(C(=O)OCCCCN2C(=O)c3ccccc3C2=O)c1C | 8.2µM | 0 | 0 | 0 | 4.1µM | ?
CC(C)CCOc1ccc(/C=N/N2C(=O)CSC2=S)cc1 | ? | 0 | 0 | 0 | ? | 0
Cc1ccn2c(Nc3ccc4c(c3)OCO4)c(-c3ccco3)nc2c1 | 23µM | 0 | 0 | - | ? | -
N#Cc1nc(-c2ccc(COc3ccccc3)o2)oc1N1CCCCC1 | ? | 0 | 0 | - | 23µM | -
CCc1ccc(NC(=S)N(Cc2cccnc2)Cc2ccco2)cc1 | ? | ? | 0 | 0 | 18.4µM | 0
O=C(c1cccc(S(=O)(=O)N2CCCC2)c1)N1CCOCC1 | 0 | 0 | 0 | 0 | 0 | 0
O=C(Nc1nnc(SCc2cc(=O)c3ccccc3[nH]2)s1)c1ccccc1 | 23µM | 0 | ? | - | 7.3µM | -
Cc1c(C(=O)NCCSCc2ccc(F)cc2)cnn1-c1ccc(Cl)cc1 | 0 | ? | 0 | 0 | ? | 0
CC1(C(=O)NCCC#N)CCN1C(=O)Cc1ccc(-c2ccccc2)cc1 (centres undefined) | ? | ? | ? | 0 | ? | 0
COc1cccc(C(=O)Nc2nc3ccccc3[nH]2)c1 | 0 | ? | ? | 0 | ? | ?
CC(=O)c1ccc(N2CCN(C(=S)NCc3ccco3)CC2)cc1 | ? | 0 | 0 | 0 | ? | 0
FC(F)(F)c1nnc(-c2ccccc2)nc1Sc1ccc(Cl)cc1 | 5.2µM | ? | ? | ? | 6.5µM | ?
C=CCn1c(SCC(=O)Nc2cc(C)on2)nc2sc(C)c(C)c2c1=O | ? | 0 | 0 | 0 | 6.51µM | 0
CC(C)OCCCNC(=O)CCC(=O)NNc1nc2ccccc2c2nc(-c3ccccc3)nn12 | 0 | 0 | 0 | 0 | ? | 0
Cc1cc(S(=O)(=O)N2CCCCC2CCNC(=O)C(=O)NCCN2CCOCC2)ccc1F (centres undefined) | 0 | 0 | 0 | 0 | 0 | 0
COc1cccc(-n2cc(C(=O)NCc3ccc(C)cc3)c3ccccc3c2=O)c1 | 14.6µM | - | - | - | ? | -
COc1ccc(CCNC(=O)CCc2cn(Cc3ccc(C)cc3)c3ccccc23)cc1OC | 13µM | - | - | - | 15µM | -
SMILES | DT40 TDP1 CPT | KB-V1 cytotox | KB-3-1 tox | HT1080-NT tox | DT40 TDP1 no CPT | HT1080 IDH1KD tx
COc1cc(C(=O)NCC(=O)Nc2ccc(F)c(F)c2)ccc1OCC(=O)N1CCOCC1 | 0 | 0 | 0 | 0 | 0 | 0
CCOC(=O)[C@@H]1[C@H]2COc3cc(OC)ccc3[C@@H]2N2C(=O)N(c3ccc(F)cc3)C(=O)[C@]12C | 0 | 0 | 0 | 0 | 0 | 0
Cc1cc(C)n(-c2nc(NCCC(C)C)c3c4c(sc3n2)COC(C)(C)C4)n1 | 9.2µM | 2.3µM | 0 | 0 | 16µM | 0
Cc1ccc2nc(SCC(=O)Nc3ccccc3N3CCOCC3)c(C#N)cc2c1 | 4.6µM | 0 | ? | ? | 3.3µM | ?
CC(C)CNC(=O)c1nn(Cc2ccccc2)c(=O)c2ccccc12 | ? | 0 | 0 | 0 | 0 | 0
COc1ccc(CCNC(=O)Cn2c(=O)c3cccn3c3ccccc32)cc1OC | ? | - | - | - | 23µM | -
CCOC(=O)N1CCN(C(=O)c2ccc3c(c2)sc2nc(-c4ccc(OC)cc4)cn23)CC1 | ? | 0 | 0 | 0 | 23µM | 0
Cn1c(=O)c2c(ncn2CC(=O)Nc2ccc3c(c2)OCO3)n(C)c1=O | 0 | 0 | 0 | 0 | 0 | 0
CC(=O)c1ccc(-n2c(SCC(=O)c3c[nH]c4ccccc34)nc3ccccc3c2=O)cc1 | 21µM | 0 | 0 | 0 | 12µM | ?
COc1ccc(OCCOc2ccc(S(=O)(=O)N3CCCC3)cc2[N+](=O)[O-])cc1 | ? | 15µM | ? | 0 | ? | 0
COc1cc(C2C(C#N)=C(N)Oc3n[nH]c(C)c32)ccc1OC(=O)c1ccccc1 (centres undefined) | 0 | ? | 0 | 0 | 0 | 0
O=C(NCCC1CCCCN1S(=O)(=O)c1ccccc1)C(=O)Nc1ccccc1F (centres undefined) | 18.4µM | 0 | 0 | 0 | 23.1µM | 0
Cc1cc(NC(=O)Cn2nnc3sc4c(c3c2=O)CCC(C(C)(C)C)C4)no1 (centres undefined) | 11µM | 0 | ? | ? | ? | ?
Cc1cccc(N=C2NN=C(c3c(C)[nH]c4ccccc34)CS2)c1 | ? | ? | 0 | ? | ? | 18.4µM
Cc1ccccc1Nc1nc(N)nc(COC(=O)c2ccccc2)n1 | 0 | 0 | 0 | 0 | 0 | 0
CCCN(CC(=O)Nc1ccccc1C)C(=O)Cc1cccs1 | 0 | 0 | 0 | 0[9.24 µM] | 0 | 0
CC(C)c1ccc(NC(=O)Nc2nc(C(N)COCc3ccccc3)cs2)cc1 (centres undefined) | 16µM | ? | ? | 21µM | 15µM | ?
O=C(c1ccco1)N1CCC2(CCCN(c3ccccc3)C2)CC1 | 0 | - | - | - | ? | -
Cc1ccc(/C=N/Nc2cn[nH]c(=O)n2)o1 | 0 | 0 | 0 | 0 | 0 | 0
COc1ccc(OC)c(S(=O)(=O)N2CCC(C(=O)Nc3ccc(C)c(C)c3)CC2)c1 | 16µM | ? | 0 | 0 | 21µM | 0
CCOC(=O)Cc1c[nH]c2ccc([N+](=O)[O-])cc12 | 0 | 0 | 0 | 0 | 0 | 0
CCOC(=O)Cn1nnc2c(sc3nc4c(c(-c5ccccc5)c32)CCC4)c1=O | 20.6µM | 0 | 0 | 0 | 16.4µM | 0
Cc1c(Cl)cccc1NC(=O)CSc1nc2ncc(Cl)cc2[nH]1 | ? | 0 | 0 | 0 | ? | 0
ClCc1csc(-c2ccc(Cl)cc2)n1 | 13µM | 0 | 0 | 0 | 14.6µM | 0
COc1ccc(-c2cn3nc(N4CCC(C(=O)Nc5cccc(Cl)c5)CC4)sc3n2)cc1 | 0 | 0 | 0 | - | ? | -
CCN(CC)S(=O)(=O)c1ccc(-c2nnc(SCC(=O)N3c4ccccc4CC3C)n2CC)cc1 (centres undefined) | 15µM | 21µM | 0 | 0 | 21µM | 0
Cc1ccc(S(=O)(=O)NNc2nc3ccccc3nc2C(F)(F)F)cc1 | ? | ? | 0 | 0 | 18µM | 0
Cc1cccc(C)c1NC(=O)C(c1ccc(Cl)cc1Cl)N1CCCCC1 (centres undefined) | 18µM | ? | 0 | 0 | 29µM | 0
COc1ccc(NC(=O)COC(=O)CNC(=O)COc2ccccc2)cc1OC | 0 | 0 | 0 | 0 | ? | 0
O=C(NCCN1CCOCC1)c1ccc2c(c1)N(Cc1ccc(F)cc1)C(=O)CS2 | 0 | ? | ? | 0 | 0 | 0
